Test results taken from PubChem BioAssay (Tox21).
Results filed as inconclusive are left out. Active and inactive are the calls of the source. Unless noted, calls come from the whole dose curve; as a rule, active = well fitted curve in the direction sought with a large enough effect in the repeat runs; inconclusive = weak or mixed curves; inactive = no such curve, though single readings can be large; an effect the other way counts as inactive or inconclusive.

How the values were obtained:
[1] = qHTS assay for small molecule agonists of the p53 signaling pathway (AID 651631; calls by dose curve; note: nearly all actives have a fitted effect of over 15% in size)
How it was run: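 Testing took place in human colorectal HCT-116 cells with stable p53RE-driven beta-lactamase. After 16 h of compound exposure at 37 °C, a FRET substrate was added and fluorescence recorded 2 h later.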

[2] = qHTS assay for small molecules that induce genotoxicity in human embryonic kidney cells expressing luciferase-tagged ATAD5 (AID 651632); note: nearly all actives have a fitted effect of over 15% in size
How it was run: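 Luminescent reporter readout, HEK293T ATAD5-luc line: 16 hr drug exposure (37C, 5% CO2) followed by Amplite, 30 min RT.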

[3] = qHTS assay for small molecule agonists of the p53 signaling pathway - cell viability (AID 651633; calls by dose curve; note: series mostly up to about 83 µM; nearly all actives have a fitted effect of over 30% in size)
How it was run: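 p53RE-bla cells were treated with compound for 16 hours at 37 C. Cytotoxicity was then measured as CellTiter-Glo luminescence after 30 min at room temperature.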

[4] = qHTS assay for small molecules that induce genotoxicity in human embryonic kidney cells expressing luciferase-tagged ATAD5 - cell viability (AID 651634; calls by dose curve; note: nearly all actives have a fitted effect of over 25% in size)
How it was run: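 Viability read: CellTiter-Fluor fluorescence, 30 min at 37C. Cells: HEK293T, luciferase-tagged ATAD5. Exposure: 15.5 hr, 37C, 5% CO2, compound or DMSO vehicle.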

[5] = qHTS assay for small molecule disruptors of the mitochondrial membrane potential - cell viability (AID 720634; calls by dose curve;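 note: human HepG2 liver cancer cells; series mostly up to about 83 µM; nearly all actives have a fitted effect of over 20% in size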)
How it was run: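 HepG2, 1 hr compound, 37 C. ATP luminescence via CellTiter-Glo, 30 min RT, same well as m-MPI.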

[6] = qHTS assay for small molecule disruptors of the mitochondrial membrane potential (AID 720635)
How it was run: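 HepG2 cells exposed to compound 1 hr at 37C, then Mito-MPS dye 30 min. Ratio read of aggregate (540/590 nm) versus monomer (490/535 nm) fluorescence.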

[7] = qHTS assay to test for compound auto fluorescence at 590 nm (red) in HepG2 cells (AID 720674)
How it was run: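 Seeding: 2,000 HepG2 cells/well, MEM/10% FBS, overnight 37 C. Dosing: compound vs DMSO. Incubation: 1 hr, 37 C, 5% CO2. Read: fluorescence 540 ex/590 em, Rose Bengal sodium as red reference.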

[8] = qHTS assay to test for compound auto fluorescence at 535 nm (green) in HepG2 cells (AID 720675)
[9] = qHTS assay to test for compound auto fluorescence at 460 nm (blue) in HEK293 cells (AID 720678)
How it was run: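 Intrinsic compound fluorescence is recorded in live HEK293 cultures after overnight incubation at 37C, 5% CO2, using excitation 405 nm and emission 460 nm. Values are referenced to triamterene.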

[10] = qHTS assay to test for compound auto fluorescence at 590 nm (red) in HEK293 cells (AID 720679)
How it was run: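 Red autofluorescence, HEK293 cells: 2,000 cells/well; attach 4-5 hr 37C; add 23 nL cpd or DMSO; incubate o/n 37C 5% CO2; read Ex540/Em590; Rose Bengal sodium reference.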

[11] = qHTS assay to test for compound auto fluorescence at 535 nm (green) in HEK293 cells (AID 720680)
[12] = qHTS assay to test for compound auto fluorescence at 460 nm (blue) in HEK293 cell free culture (AID 720681)
How it was run: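 Compounds were added to cell-free DMEM with 10% FBS and fluorescence read directly. The blue channel used 405 nm excitation and 460 nm emission, with triamterene as the reference fluorophore.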

[13] = qHTS assay to test for compound auto fluorescence at 535 nm (green) in HEK293 cell free culture (AID 720682)
How it was run: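 DMEM + 10% FBS, cell-free; cpd or DMSO pinned in; Ex485/Em535 read; output as fluorescein-equivalent signal.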

[14] = qHTS assay to test for compound auto fluorescence at 590 nm (red) in HEK293 cell free culture (AID 720683)
How it was run: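 Cell-free wells of DMEM with 10% FBS received compound, and intrinsic fluorescence was read at excitation/emission 540/590 nm. Values expressed as equivalence to Rose Bengal sodium.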

[15] = qHTS assay to test for compound auto fluorescence at 590 nm (red) in HepG2 cell free culture (AID 720684)
How it was run: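 Compound was pinned into wells holding MEM with 10% FBS and no cells, and red fluorescence was read at Ex/Em 540/590 nm. Signal is expressed as auto fluorescence equivalency relative to Rose Bengal sodium.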

[16] = qHTS assay to test for compound auto fluorescence at 460 nm (blue) in HepG2 cell free culture (AID 720685)
How it was run: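 Compound (23 nL) or DMSO pinned into cell-free MEM with 10% FBS; blue fluorescence read at 405/460 nm excitation/emission, expressed as auto-fluorescence equivalency to triamterene.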

[17] = qHTS assay to test for compound auto fluorescence at 535 nm (green) in HepG2 cell free culture (AID 720686)
[18] = qHTS assay to test for compound auto fluorescence at 460 nm (blue) in HepG2 cells (AID 720687)
How it was run: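 HepG2 cells in MEM with 10% FBS, attached overnight at 37 C, were exposed to compound or DMSO for 1 hr at 37 C, 5% CO2. Blue fluorescence was read at 405/460 nm, with triamterene as reference fluorophore.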

[19] = target: Glucocorticoid receptor (Homo sapiens) (UniProt P04150); assay: qHTS assay to identify small molecule agonists of the glucocorticoid receptor (GR) signaling pathway (AID 720691; active = well fitted activation curve with a large enough effect in the signal ratio in the repeat runs, not every such curve was filed as active; the % refers to the signal ratio)
Chain of Glucocorticoid receptor (Homo sapiens) (P04150 whole entry, looked up): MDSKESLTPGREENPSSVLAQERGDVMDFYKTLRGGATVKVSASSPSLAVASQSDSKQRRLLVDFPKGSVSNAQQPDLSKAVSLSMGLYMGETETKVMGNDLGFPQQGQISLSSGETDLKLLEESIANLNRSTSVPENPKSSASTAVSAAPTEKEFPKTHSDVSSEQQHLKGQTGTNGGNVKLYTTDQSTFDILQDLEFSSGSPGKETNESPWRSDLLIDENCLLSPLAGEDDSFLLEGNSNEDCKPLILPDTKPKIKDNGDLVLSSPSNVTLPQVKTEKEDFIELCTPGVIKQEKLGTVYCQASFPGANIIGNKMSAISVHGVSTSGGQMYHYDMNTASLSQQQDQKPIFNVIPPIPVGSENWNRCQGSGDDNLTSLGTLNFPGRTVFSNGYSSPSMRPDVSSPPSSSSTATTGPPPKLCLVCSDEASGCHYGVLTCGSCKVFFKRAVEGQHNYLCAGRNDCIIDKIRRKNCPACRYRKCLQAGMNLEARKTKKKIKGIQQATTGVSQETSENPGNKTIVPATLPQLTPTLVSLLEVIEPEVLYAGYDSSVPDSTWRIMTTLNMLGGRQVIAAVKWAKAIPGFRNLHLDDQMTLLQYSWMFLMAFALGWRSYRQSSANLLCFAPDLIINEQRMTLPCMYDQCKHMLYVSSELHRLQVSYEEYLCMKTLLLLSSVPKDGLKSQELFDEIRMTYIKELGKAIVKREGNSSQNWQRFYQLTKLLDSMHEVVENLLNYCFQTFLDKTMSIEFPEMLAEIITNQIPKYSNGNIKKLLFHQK
How it was run: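 qHTS in GR-bla HeLa cells: 4 h settling at 37 C/5% CO2, 18 h compound incubation at 37 C, 2 h LiveBLAzer B/G FRET substrate at room temperature, fluorescence intensity measured.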

[20] = target: Glucocorticoid receptor (Homo sapiens) (UniProt P04150); assay: qHTS assay to identify small molecule antagonists of the glucocorticoid receptor (GR) signaling pathway (AID 720692; active = well fitted inhibition curve with a large enough effect in the signal ratio in the repeat runs, not every such curve was filed as active; the % refers to the signal ratio)
How it was run: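 Inhibition of glucocorticoid signalling is measured in HeLa cells with a GRE-controlled beta-lactamase reporter; cells are co-treated with compound and 5 nM dexamethasone (final) for 18 h before FRET substrate readout.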
% is set by controls: 0 for no effect and ±100 for the full control effect.

CC12CCC(CC1=O)C2(C)C (stereo unspecified)
inactive: Potency [1] | Potency [2] | Potency [3] | Potency [4] | Potency [5] | Potency [6] | outcome [7] | outcome [8] | Potency [9] | outcome [10] | outcome [11] | Potency [12] | outcome [13] | outcome [14] | outcome [15] | Potency [16] | outcome [17] | Potency [18] | Potency [19] | Potency [20]

CC(=O)NC(Cc1ccccc1)C(=O)O (stereo unspecified)
inactive: Potency [1] | Potency [2] | Potency [3] | Potency [4] | Potency [5] | Potency [6] | outcome [7] | outcome [8] | Potency [9] | outcome [10] | outcome [11] | Potency [12] | outcome [13] | outcome [14] | outcome [15] | Potency [16] | outcome [17] | Potency [18] | Potency [19] | Potency [20]

COCc1ccc(COC)cc1
inactive: Potency [1] | Potency [2] | Potency [3] | Potency [4] | Potency [5] | Potency [6] | outcome [7] | outcome [8] | Potency [9] | outcome [10] | outcome [11] | Potency [12] | outcome [13] | outcome [14] | outcome [15] | Potency [16] | outcome [17] | Potency [18]

CO[Si](CCCNCCC[Si](OC)(OC)OC)(OC)OC
inactive: Potency [1] | Potency [2] | Potency [3] | Potency [4] | Potency [5] | Potency [6] | outcome [7] | outcome [8] | Potency [9] | outcome [10] | outcome [11] | Potency [12] | outcome [13] | outcome [14] | outcome [15] | Potency [16] | outcome [17] | Potency [18] | Potency [19] | Potency [20]

FC(F)(F)C(F)(F)C(F)(F)C(F)(F)C(F)(F)C(F)(F)C(F)(F)C(F)(F)C(F)(F)C(F)(F)F
inactive: activation [1] -5.47% [at 8.3 µM] | activation [2] 3.4% [at 8.08 µM] | activity change, negative = cytotoxicity [3] -19.5% [at 8.08 µM] | activity, negative = cytotoxicity [4] 13.6% [at 8.08 µM] | activity change, negative = cytotoxicity [5] 3.63% [at 8.08 µM] | ratio activity, negative = MMP loss [6] 21.5% [at 8.08 µM] | fluorescence, relative to Rose Bengal [7] 0.158% [at 9.17 µM] | fluorescence, % of fluorescein control [8] -0.0906% [at 9.17 µM] | fluorescence, % of triamterene [9] -0.0034% [at 9.17 µM] | fluorescence, % of fluorescent control [10] -0.155% [at 9.17 µM] | fluorescence, % of fluorescein [11] 0.0789% [at 9.17 µM] | fluorescence, % of fluorescent control [12] -0.0458% [at 9.17 µM] | activity change [13] 0.0023% [at 9.17 µM] | fluorescence, % of fluorescent control [14] -0.0476% [at 9.17 µM] | fluorescence, % of Rose Bengal [15] -0.199% [at 9.17 µM] | fluorescence, % of fluorescent control [16] -0.151% [at 9.17 µM] | fluorescence, % of fluorescein control [17] 0.0369% [at 9.17 µM] | fluorescence, % of fluorescent control [18] 0.105% [at 9.17 µM] | activation [19] -0.303% [at 6.9 µM] | activity change, negative = inhibition [20] -11.7% [at 7.04 µM]

N#CCc1ccccc1[N+](=O)[O-]
inactive: Potency [1] | Potency [2] | Potency [3] | Potency [4] | Potency [5] | Potency [6] | outcome [7] | outcome [8] | Potency [9] | outcome [10] | outcome [11] | Potency [12] | outcome [13] | outcome [14] | outcome [15] | Potency [16] | outcome [17] | Potency [18]

NC(=O)c1ncn([C@@H]2O[C@H](CO)[C@@H](O)[C@H]2O)c1O
inactive: Potency [1] | Potency [2] | Potency [3] | Potency [4] | Potency [5] | Potency [6] | outcome [7] | outcome [8] | Potency [9] | outcome [10] | outcome [11] | Potency [12] | outcome [13] | outcome [14] | outcome [15] | Potency [16] | outcome [17] | Potency [18] | Potency [19] | Potency [20]
